Screening data from PubChem.
A selection: hits, their analogues and other compounds. The true share with any hit is near 27%.
CYP2C9 inh: blockers of cytochrome P450 2C9 activity – biochemical, luminescence, ADME assay, primary screen | CYP2C9 Supersomes, luciferin-H conversion | inhibition, % at 5 µM | 96,000 tested, 20% active;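 active = blocking of liver enzyme CYP2C9 beyond about 50% at 5 µM, limit read from the data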
Target sequence (P11712 whole entry, looked up): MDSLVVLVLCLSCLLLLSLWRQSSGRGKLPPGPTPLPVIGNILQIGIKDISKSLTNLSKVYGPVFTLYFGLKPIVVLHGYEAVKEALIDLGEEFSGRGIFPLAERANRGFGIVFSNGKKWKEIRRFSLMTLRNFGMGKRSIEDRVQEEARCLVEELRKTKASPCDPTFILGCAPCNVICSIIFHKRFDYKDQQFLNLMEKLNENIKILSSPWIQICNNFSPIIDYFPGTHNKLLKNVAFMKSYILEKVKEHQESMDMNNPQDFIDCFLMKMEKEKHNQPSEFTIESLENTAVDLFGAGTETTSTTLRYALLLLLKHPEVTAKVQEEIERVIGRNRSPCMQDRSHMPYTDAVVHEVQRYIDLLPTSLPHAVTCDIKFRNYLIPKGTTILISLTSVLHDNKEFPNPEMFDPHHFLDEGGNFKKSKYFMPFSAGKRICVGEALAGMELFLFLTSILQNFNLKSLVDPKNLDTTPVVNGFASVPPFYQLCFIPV
Cav3 T inh: Cav3.2 calcium influx blockers – cell-based, Fluo-4 calcium fluorescence, FDSS, MLSMR library, primary screen. 100,000 tested, 4% active. AID 449739, 2010. B-score at 10 µM. Cav3.2-expressing cells; hits give low values;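 active = single-dose well whose peak fluorescence ratio is a statistical outlier from its plate by either plate-standardised score or position-corrected B-score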
CYP2C19 act: human CYP2C19 activators, primary screen, biochemical, luminescence; Cytochrome P450 2C19 (Homo sapiens), P33261; recombinant CYP2C19, luciferin-H EGE luminescence; hits give high values; 0 = fully inhibited enzyme, 1 = untreated enzyme; activation factor at 5 µM; 96,000 tested, under 10 active; AID 1025, 2008;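 active = activation factor of at least 2 at 5 µM in the primary screen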;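 note: 0 = wells with 2.5 mM tranylcypromine and 1 = vehicle-only wells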
CYP2C9 act: human CYP2C9 activators, primary screen, biochemical, luminescence. recombinant CYP2C9, luciferin-H conversion; hits give high values; factor 1 = untreated enzyme, 0 = blocked. activation factor at 5 µM. 96,000 tested, 1.4% active. Cytochrome P450 2C9 (Homo sapiens), P11712;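 active = activation factor of 2 or more for CYP2C9 at a 5 µM dose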;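 note: 0 = sulfaphenazole-blocked wells and 1 = vehicle-only wells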
CYP2C19 inhib: blockers of cytochrome P450 2C19 activity – biochemical, luminescence, ADME assay, primary screen | 96,000 tested, 21% active | CYP2C19 Supersomes, luciferin-H EGE luminescence, 30 min | AID 778, 2007 | inhibition, % at 5 µM | P33261;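 active = CYP2C19 inhibition above a set limit at 5 µM in the primary screen, cut at about 50% in these data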;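 note: plate controls were negative control wells for no effect and 2.5 mM tranylcypromine positive control for full effect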
The depositor's hits bear a star; x = not tested or not shown.

SMILES	CYP2C9 inh	Cav3 T inh	CYP2C19 act	CYP2C9 act	CYP2C19 inhib
CCN(CC)S(=O)(=O)c1ccc2oc(C(=O)NC(C)C)c(C)c2c1	26	0.47	1	0.7	-2
O=c1cc(N2CCCCCC2)[nH]c(=O)n1-c1ccc(Cl)cc1	x	0.68	x	x	x
CC1CCN(S(=O)(=O)c2ccc(NC(=O)CCN3C(=O)c4ccccc4C3=O)cc2)CC1	94*	-2.5	0.4	0.1	62*
CC(=O)N1CCc2cc(S(=O)(=O)NCCC(=O)Nc3ccc4c(c3)OCCO4)ccc21	37	0.2	1	0.6	2
O=C(CSc1nnc(-c2ccco2)o1)NC(=O)C1COc2ccccc2O1 (centres undefined)	-90	-0.019	0.4	1.9	61*
CCOC(=O)CSc1nc2ccccc2c(=O)n1C	x	0.99	x	x	x
COc1cc(C(=O)Nc2ccc(-n3cnnn3)c(C)c2)cc(OC)c1OC	32	-4.4*	0.7	0.7	31
CCOCCCNCC(=O)N1CCN(S(=O)(=O)c2ccc(C)cc2)CC1	-2	0.37	1	1	0
CCSc1nc(O)c(C2OC(=O)c3c2ccc(OC)c3OC)c(=O)n1CC (centres undefined)	18	0.14	0.8	0.8	15
Cc1ccc(N2C(=O)NC3(CCCCC3)C2=O)cc1	9	1.3	0.6	0.9	42
O=C(Cn1nnc(-c2cc(Cl)ccc2-n2cnnn2)n1)N1CCCc2ccccc21	-13	-2.3	0.8	1.1	17
C#CCN1C(=O)C(O)(CC(=O)c2ccc(OC)c(OC)c2)c2ccccc21 (centres undefined)	1	-0.014	0.7	1	31
CCn1c(=O)cc(SCC(=O)N(C)Cc2ccccc2)c2ccccc21	-98	1.2	0.4	2*	56*
N#Cc1cccc(NC(=O)COc2ccc(-n3ccnc3)cc2)c1	99*	0.64	0	0	100*
O=C(CCc1nc2ccccc2[nH]1)NCc1ccc2c(c1)OCO2	x	0.25	x	x	x
COc1ccc(-c2nnc(SCc3cccc(C)c3)n2N)cc1	-14	0.45	0.5	1.1	52*
CCOc1ccc(C(=O)Nc2ccc(S(=O)(=O)N3CCOCC3)cc2)cc1OCC	9	0.94	1.1	0.9	-7
O=C(CCn1cccc1)Nc1ccc(F)cc1	33	1	0.4	0.7	62*
CCOC(=O)Cc1csc(NC(=O)CC)n1	2	-0.39	1	1	-2
O=C(Cc1ccc(Cl)cc1)Nc1ccc(N2CCN(C(=O)c3ccco3)CC2)c(Cl)c1	97*	-2.6	0.1	0	92*
COc1ccc(NC(=O)c2cc3c(s2)CCC3)cc1S(=O)(=O)N1CCOCC1	19	0.055	1	0.8	3
C=C(C)C(=O)Nc1cccc(C2=NOC3(C2)C[C@@H](C(N)=O)N(C(=O)c2cc([N+](=O)[O-])cc([N+](=O)[O-])c2C)C3)c1 (some centres undefined)	x	0.31	x	x	x
C=C(C)CN=c1scc(C)n1/N=C/c1ccco1	44	0.12	0.1	0.6	88*
CN1CCN(CCC(=O)Nc2cccc(F)c2)CC1	-6	-5*	1	1.1	-1
COc1ccccc1CO/N=C/NC(=O)c1c(OC)ccnc1Oc1ccc(F)cc1	77*	-0.66	0	0.2	97*
SMILES	CYP2C9 inh	Cav3 T inh	CYP2C19 act	CYP2C9 act	CYP2C19 inhib
Cc1ccccc1NC(=O)c1ccc2c(c1)OCCO2	-11	0.54	1.1	1.1	-7
CNC(=O)C(Sc1nc(C)nc2c1oc1ccccc12)C(C)=O (centres undefined)	61*	-0.61	0.5	0.4	55*
COc1ccc(Cl)cc1NC(=O)NCCCl	-12	0.48	0.8	1.1	18
CC(SCC(=O)Nc1ccc(S(=O)(=O)N2CCCCC2)cc1)C(=O)O (centres undefined)	56*	0.33	0.9	0.4	7
CCC1CCCCN1C(=O)c1c[nH]c2ccc(S(=O)(=O)N(C)c3ccc(Cl)cc3)cc2c1=O (centres undefined)	83*	-1.8	0.3	0.2	74*
O=S(=O)(c1ccc(Br)s1)N1CCN(Cc2ccc3c(c2)OCO3)CC1	97*	-1.5	0.1	0	89*
Cc1ccc(CN(C(=O)Cn2nnc3ccccc32)C(C(=O)NCc2ccco2)c2cccs2)cc1 (centres undefined)	40	-9.4*	0.3	0.6	73*
CC(=O)c1cn(CC(=O)Nc2ccc(C)cc2C)c2ccccc12	x	-0.38	x	x	x
CCOC(=S)NC(=O)c1sc2ccccc2c1Cl	90*	-1.7	1	0.1	4
COc1ccc(OC)c2c1sc(=NC(=O)C(C)C)n2C	71*	-0.35	0.3	0.3	71*
CCCCc1nc2ccccc2n1Cc1nnc2n1-c1ccccc1SC2	92*	-0.0044	0.1	0.1	91*
COc1ccc(C2CC(=O)c3c(ccc4ccccc34)N2)cc1OC (centres undefined)	32	x	0.9	0.7	14
O=C1C2C3C=CC(C3)C2C(=O)N1c1ccncc1 (centres undefined)	28	x	0.8	0.7	15
CS(=O)(=O)N(CC(=O)NCCC1=CCCCC1)c1ccc2c(c1)OCO2	57*	-0.13	0.4	0.4	62*
Nc1nc2ccccc2n1CCOc1ccccc1Cl	30	-0.4	0.4	0.7	56*
CCC(=O)Nc1cccc(NC(=O)c2cc3ccccc3o2)c1	3	x	0.4	1	62*
O=C(COc1ccccc1F)c1ccc(O)cc1O	6	-0.29	0.1	0.9	92*
Cc1cc(C(=O)NC(C)C)on1	2	-0.3	1	1	0
O=c1c2[nH]c3ccccc3c2ncn1CCN1CCCCC1	-6	0.66	0.9	1.1	15
Nc1cc(=O)[nH]c(=O)n1CC1CC1	x	0.95	x	x	x
COC(C[C@H](O)C[C@@H](O)COCc1ccccc1)OC	x	-0.73	x	x	x
CCOC(=O)N1CCN(C(=O)c2cn(CCOC)c(=O)c3c2c2ccccc2n3C)CC1	-2	0.97	1.1	1	-10
Cc1cc(Nc2nc3ccccc3nc2Cl)n(-c2ccccc2C)n1	49	-3.9	0.1	0.5	89*
CCOC(=O)Cn1ncc(-c2ccccc2)c1N	x	0.084	x	x	x
CCOC(=O)N1CCc2c(sc3c2C(=O)NC(c2ccccc2)N3)C1 (centres undefined)	39	x	0.8	0.6	15
CC1(C)CC(=O)C2=C(C1)Nc1ncnn1C2c1ccccn1 (centres undefined)	0	1.1	1	1	-2
Cc1ccc(-n2c(Cn3nc(C(F)(F)F)cc3C)n[nH]c2=S)cc1	-10	0.59	0.9	1.1	8
Cc1ccc(Oc2nccc(-c3ccc(Cl)cc3)n2)cc1	24	0.73	0.5	0.8	53*
